# Screens: PubChem BioAssay, National Center for Advancing Translational Sciences (NCATS)
# Rows were chosen to be rich in hits. Some 2.5% of all compounds tested hit in one or more screens of this group.
# Cruzain Triton = blocks cruzain activity in presence of Triton detergent | Potency, µM, without a hit: max response, negative = inhibition, usual class: inhibitors | purified cruzain, Z-FR-AMC fluorescence, 0.01% Triton | 200,000 tested, 0.43% active | P25779 | AID 1478;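 further: plate controls were neutral wells for no effect and buffer without enzyme for full effect; nearly all actives have a fitted effect of over 40% in size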
# Target sequence (P25779 123-467 limits assumed): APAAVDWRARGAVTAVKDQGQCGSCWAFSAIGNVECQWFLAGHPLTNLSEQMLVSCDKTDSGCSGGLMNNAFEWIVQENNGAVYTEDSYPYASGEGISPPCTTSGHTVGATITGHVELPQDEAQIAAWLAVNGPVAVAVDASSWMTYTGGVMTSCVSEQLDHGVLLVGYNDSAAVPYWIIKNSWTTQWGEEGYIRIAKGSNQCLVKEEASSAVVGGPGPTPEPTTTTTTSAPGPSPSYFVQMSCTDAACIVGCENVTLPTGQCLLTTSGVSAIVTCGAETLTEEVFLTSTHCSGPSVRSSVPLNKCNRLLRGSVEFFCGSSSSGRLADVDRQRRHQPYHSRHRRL
#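 Read-out: AMC fluorescence (360 nm excitation, 450 nm emission), four reads over 2 min, first-to-third difference used. Conditions: cruzain 1.5 nM, Z-FR-AMC 2 uM, pH 5.5 acetate, 5 mM DTT, 0.01% Triton X-100.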
# Cruzain noTriton = inhibitors of Trypanosoma cruzi cruzain without detergent; purified cruzain, Z-FR-AMC fluorescence, no detergent; 200,000 tested, 2.3% active; AID 1476; Potency, µM, inactives show max response, negative = inhibition, usual class: inhibitors;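 further: plate controls were enzyme without inhibitor for no effect and buffer without enzyme for full effect; nearly all actives have a fitted effect of over 40% in size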
#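 Purified cruzain at 1.5 nM, pre-incubated 15 min with compound at room temperature in 100 mM sodium acetate pH 5.5, 5 mM DTT, 0.00005% Triton X-100. Reaction started with 2 uM Z-FR-AMC; AMC fluorescence increase over 60 s gives rate.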
# Starred values were filed as active, the others as inactive; ? = inconclusive. The call rests on the fitted dose curve; in most records, active means well fitted curve in the direction sought with a large enough effect; inconclusive means small, poorly fitted or top-dose-only effect, or another doubt; inactive means no such curve, though single readings can be large; an effect the other way counts as inactive or inconclusive. Potency means the concentration at half of the fitted maximal effect.
SMILES,Cruzain Triton,Cruzain noTriton
CCOc1ccccc1CNC(=O)CN1C(=O)CCc2cc(S(=O)(=O)N3CCCCC3)ccc21,-2%,?
O=C(O)CCC(=O)Nc1nc(-c2ccccc2)cs1,2%,-10%
O=C(O)C[C@@H](C(=O)O)C1c2ccccc2-c2ccccc21,0%,0%
COc1cccc(C2CC(c3cccs3)=NN2C(=O)CSc2nc3ccccc3s2)c1OC (configuration not stated),?,13µM*
Nc1cccc(C2=Nc3cccc4cccc(c34)N2)c1,-3%,7.9µM*
COc1cccc(Cn2c(=O)c(-c3cccs3)nc3cnc(OC)nc32)c1,3%,12%
CCn1c(=N)c(C(=O)NC)cc2c(=O)n3cccc(C)c3nc21,14µM*,?
COc1ccc(Br)cc1CNC(=O)C1CCN(c2nnc(-n3cccc3CNc3ccc(C)cc3)s2)CC1,-2%,32µM*
C(=N\Nc1nc(-c2ccccc2)cs1)/c1ccco1,-14%,?
CC(=O)c1cccc(NC(=O)CCCSc2nc(-c3ccco3)cc(C(F)(F)F)n2)c1,-12%,19%
COc1ccc(NC(=O)c2c(NC(=O)C(F)(F)F)sc3c2CCCCC3)cc1,-6%,-8%
CN(C)c1ccc(CNC(=O)c2cc3ccccn3n2)cc1,1%,-17%
Cc1ccc(N=Cc2nc(/C=C/c3cccc([N+](=O)[O-])c3)oc2O)cc1,4%,5µM*
COc1ccc(-c2noc(CSc3nc4ccccc4c(=O)n3-c3ccc(C)cc3)n2)cc1,5%,16µM*
O=C(Nc1nc2ccccc2s1)c1cc(-c2ccco2)nc2ccccc12,-12%,-26%
CCSCC[C@H](N)C(=O)O,1%,7%
CN(C)CCNC(=O)c1cc2c(=O)n(C)c3ccccc3c2n1C,25µM*,?
CC1CCN(S(=O)(=O)c2ccc(NC(=O)N3c4ccccc4Sc4ccccc43)cc2)CC1,-1%,13µM*
CCOc1cc(CNC(=O)CSc2n[nH]c(-c3ccccc3)n2)cc(OCC)c1OCC,-2%,?
CCc1c(C)c2cc(Cl)c(O)c(CN3CCCCC3)c2oc1=O,32µM*,?
O=C(Nc1ccc(Cl)c(Cl)c1)Nc1nnc(CSc2ccccc2)s1,-1%,10µM*
O=C(O)/C(=C\c1ccccc1)Cc1ccccc1,6%,0%
COc1ccc(NC(=O)/C=C/c2cc(Br)ccc2OC)cc1,-5%,-2%
Cc1ccc(-n2c3nc(=O)n(C)c(=O)c-3cc3ccccc32)c(C)c1,8%,-10%
O=C(CNC(=O)/C(=C/c1ccccc1)NC(=O)c1ccc(Br)cc1)OCc1ccccc1,?,-20%
SMILES,Cruzain Triton,Cruzain noTriton
Cc1cc(C)c(NC(=O)C(C)OC(=O)c2cc(Br)c(Br)s2)c(C)c1 (configuration not stated),-1%,25µM*
COc1ccc(-c2nnc3n2N=C(c2ccccc2)CS3)cc1OC,-7%,26%
CCOc1ccccc1C(=O)Oc1c(S(=O)(=O)c2ccc(C)cc2)c(C)nn1-c1ccccc1,-4%,-9%
CCN1C(c2ccccc2)=C(c2ccccc2)S/C1=C/C=C1\SC(=S)N(C)C1=O,-6%,10µM*
Cc1ccc(-c2nnc(Nc3ccc(Br)cc3)c3ccccc23)cc1S(=O)(=O)NCC1CCCO1 (configuration not stated),-6%,?
Cc1cccc(CCNC(=O)c2sc3nc4n(c(=O)c3c2C)CCCC4)c1,-2%,-11%
Cc1cc(C)nc(NC(=NCCc2c[nH]c3ccccc23)NC(=O)c2ccco2)n1,-3%,?
Cc1ccc(S(=O)(=O)CC(=O)Nc2nc3c(C)cc(C)cc3s2)cc1,-7%,13µM*
O=C(CNc1cccc2ccccc12)N/N=C/c1ccc([N+](=O)[O-])cc1,-3%,4%
Cc1cc(C)cc(OCC(=O)NCC(c2ccc(Cl)cc2)N2CCCCC2)c1 (configuration not stated),-1%,0%
COC(=O)[C@@H](NC(=O)NC(C)CCc1ccccc1)C(C)C (some centres not stated),5%,12%
O=C(Nc1ccc(-c2cc(C(F)(F)F)nn2-c2ccccc2)cc1)c1cccc(F)c1,-6%,20µM*
COc1ccc(-n2c(=O)cc(N3CCN(c4ccccc4)CC3)[nH]c2=O)cc1,5%,-3%
COc1ccc(/C=N/NC(N)=S)cc1OC(=O)c1ccccc1,-28%,?
O=C(CNC(=O)C1CCCCC1)Nc1ccc(Cl)cc1,2%,-2%
Cc1cccc(N2C(=O)CSC23C(=O)N(Cc2cccc(C(F)(F)F)c2)c2ccccc23)c1 (configuration not stated),-9%,-20%
C=CCNC(=O)c1ccc2nc(-c3ccccc3)c(-c3ccccc3)nc2c1,-1%,8%
Cc1ccc(CNC(=O)CCc2c(C)nc3nc(C)nn3c2C)cc1,4%,-5%
COc1cc(Cl)c(C)cc1NC(=O)CC1Oc2ccccc2NC1=O (configuration not stated),0%,-1%
Cc1ccc(-n2c(SCC(=O)NCc3ccc(F)cc3)nc3c([nH]c4ccccc43)c2=O)cc1,-4%,16µM*
Cc1ccc(-c2csc(NC(=S)NC(=O)c3cc4ccccc4o3)n2)cc1,0%,6.3µM*
NC1=NC([S][Hg][c]2ccc(N)cc2)c2ncn([C@@H]3O[C@H](CO)[C@@H](O)[C@@H]3O)c2N1 (some centres not stated),9%,22%
COc1ccc([C@@H](Nc2ccccn2)c2cc(C(C)(C)C)cc(C(C)(C)C)c2O)cc1,-5%,2%
CCN(CC)C(=S)SCC(=O)Nc1nc(-c2ccccc2)c(-c2ccccc2)o1,-2%,32µM*
O=C(Nc1ccc(F)c(F)c1)C1CCCN1S(=O)(=O)c1cccc2nsnc12 (configuration not stated),-1%,-2%
SMILES,Cruzain Triton,Cruzain noTriton
O=C(Nc1ccc2c(c1)OCO2)C1CCN(S(=O)(=O)c2cccs2)CC1,-1%,?
CC(=O)COC(=O)CNC(=O)c1ccc(Br)cc1,-24%,-24%
N=C(N)SCCc1ccncc1,-1%,3%
N[C@@H](Cn1cc(F)c(=O)[nH]c1=O)C(=O)O,-1%,-1%
Cc1ccc(Cn2ccc(NC(=O)c3cc(-c4ccccc4)on3)n2)cc1,-4%,3%
CCc1ccc(-n2cc(-c3ccc([N+](=O)[O-])cc3)[nH]c2=S)cc1,-5%,25µM*
O=C(CSc1nnc(-c2ccc(F)cc2)c2ccccc12)Nc1ccccc1,-5%,32µM*
Clc1ccc2nc(-c3ccccc3)[nH]c2c1,-4%,4%
Cc1ccc(Oc2ccccc2/C=C2\SC(=O)N(C)C2=O)cc1,-3%,-18%
O=C(COc1ccc(Cl)cc1)Nc1nnc(-c2ccc3c(c2)CCCC3)o1,1%,7.9µM*
Cc1cc(Br)c(OCc2ccc(C(=O)N/N=C3\CC4CC=CC34)cc2)c(Br)c1 (configuration not stated),-6%,20µM*
Cc1ccc(N2C(=O)/C(=C/c3cccnc3)SC2=S)cc1,-3%,?
COc1ccccc1-c1cc(-c2ccccc2)nc(SC(C(N)=O)c2ccccc2)c1C#N (configuration not stated),5%,7.9µM*
O=C(Cn1c(=O)sc2ccccc21)Nc1ccc(S(=O)(=O)N2CCCCC2)cc1,-5%,32µM*
